According to PubChem BioAssay (NCI):
This is part of a sample that, as a whole, favours compounds with a hit. Of some 83,000 tested, about 20% had one in any assay.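 Single-dose data. Exposure time 48 hours. Values below 10 considered active.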 Active and inactive are the calls of the source.

Columns and labels:
Test in all cases: NCI-60 one-dose screen, 48 h (100 = growth as untreated, 0 = no growth, -100 = all killed)
Conditions in all cases: 10 µM unless noted
[1] = tested on: T-47D breast
[2] = tested on: BT-549 breast
[3] = tested on: SW-620 colon
[4] = tested on: MCF7 breast
[5] = tested on: HCT-116 colon
[6] = tested on: HCC-2998 colon
[7] = tested on: KM12 colon
[8] = tested on: MDA-MB-435 melanoma

Measured: growth

CCc1ccc(-c2ccc(=O)n(-c3ccc(S(N)(=O)=O)cc3)n2)cc1
active: [2] 7.69% | [3] 7.19%
inactive: [1] 33.4% | [4] 30.2% | [5] 16.8% | [6] 53.9% | [7] 13.6%

O=C(O)C1CCCCN1c1nc(Cl)nc(Cl)n1 (stereo not given)
inactive: [1] 99% | [2] 103% | [3] 101% | [4] 100% | [5] 111% | [6] 101% | [7] 111%

CCN(CC)c1ccc(CNc2ccnc3ccccc23)cc1
inactive: [1] 29% | [2] 45.4% | [3] 70.8% | [4] 33.3% | [5] 30.3% | [6] 36.9% | [7] 73.6%

CC(C)(C)n1cc(-c2ccnc(NCCNS(=O)(=O)c3ccc(F)cc3)c2)c(-c2cccc(O)c2)n1
inactive: [1] 23.7% | [8] 64.7% | [3] 11% | [4] 28.5% | [5] 37.3% | [6] 31.2% | [7] 36.1%

COc1cc(-c2nn(-c3cccc(NC(=O)c4ccc(N5CCOCC5)c(C(F)(F)F)c4)c3)cc2-c2ccncc2)ccc1Cl
inactive: [1] 27.5% | [2] 14.3% | [3] 25.2%
active: [4] 8.85% | [5] 8.35% | [6] 8.82% | [7] 5.64%

CCCCN(CCCC)C(=O)CC
inactive: [1] 124% | [8] 104% | [3] 110% | [4] 93.3% | [5] 102% | [6] 107% | [7] 106%

Cc1ccc(S(=O)(=O)NC(=O)n2cc(-c3ccncc3)c(-c3ccc(Cl)c(O)c3)n2)cc1
inactive: [1] 108% | [2] 106% | [3] 131% | [4] 124% | [5] 96% | [7] 118%

CCOC(=O)c1ccc(NC(=O)N2CC(C)OC(C)C2)cc1 (stereo not given)
inactive: [1] 94.4% | [2] 97.8% | [3] 106% | [4] 96.4% | [5] 102% | [6] 105% | [7] 108%

CCOC(=O)c1cc(C(=O)c2cc(OC)c(OC)c(OC)c2)n2c1ccc1ccccc12
inactive: [1] 11.1% | [2] 66.9% | [3] 18.8% | [5] 25.8% | [6] 69.5% | [7] 28.5%

Cc1cc(N/N=C/c2nc(-c3ccccc3)oc2C)c2cc(Cl)ccc2n1
active: [1] -1.37% | [3] -73.3% | [4] -71.9% | [5] -94.2% | [6] -77.4% | [7] -83.3%
inactive: [2] 87%

Cc1ccc(S(=O)(=O)Nc2c(Br)cc(Br)cc2C(N)=O)cc1
inactive: [1] 101% | [2] 95.6% | [3] 102% | [5] 94.2% | [6] 106% | [7] 111%

CN1C=CN(Cc2ccc(-c3ccccn3)nc2)[CH-]1.CN1C=CN(Cc2ccc(-c3ccccn3)nc2)[CH-]1.[Au+3]
active: [4] 9.07% | [5] 1.98%
inactive: [1] 40.2% | [2] 31.1% | [3] 36.2% | [6] 25.3% | [7] 24.9%

CN1CCN(Cc2ccc(NC(=O)c3cncc(C#Cc4cnc(N)c5ccncc45)c3)cc2C(F)(F)F)CC1
active: [3] 3.27% | [5] 8.86% | [7] 9.68%
inactive: [1] 43.2% | [2] 49.2% | [4] 35.6% | [6] 33%

N=C(N)c1ccc(-c2ccc(-c3ccc(-c4cccs4)s3)s2)cc1
inactive: [1] 76% | [2] 99.5% | [3] 99.6% | [4] 84% | [5] 93.6% | [6] 98.7% | [7] 96.8%

O=C1c2c(Cl)c(Cl)c(Cl)c(Cl)c2C(=O)C2(Cl)CC=CCC12Cl (stereo not given)
active: [1] -38.3% | [3] -68.7% | [5] -90.2% | [6] -43% | [7] -6.67%
inactive: [2] 43.6%

CSc1nc2c(c(=O)[nH]1)C(c1ccc(C)cc1)C=C(C(=O)O)N2 (stereo not given)
inactive: [1] 96.6% | [2] 93.6% | [3] 99.8% | [4] 101% | [5] 109% | [6] 102% | [7] 112%

Fc1ccccc1-c1nc(-c2nc3cc(Cl)c(Cl)cc3[nH]2)c2ccccn12
inactive: [1] 31.5% | [2] 88.9% | [3] 80.2% | [4] 40.5% | [5] 37.7% | [6] 96.2% | [7] 80.5%

CCN(CC)CCOc1ccc(/C(=C(/C)c2ccccc2)c2ccc(OC(C)=O)cc2)cc1
inactive: [1] 60.2% | [2] 69.1% | [3] 95.5% | [4] 41.7% | [5] 79% | [6] 103% | [7] 102%

CCCCCCN1CSC(=S)N(CCCCCC)C1
inactive: [1] 96.4% | [2] 100% | [3] 94.2% | [4] 102% | [5] 86% | [6] 96.6% | [7] 103%

CN(C)CCN1C(=O)c2ccc3c4c(ccc(c24)C1=O)C(=O)N(CCN=C=S)C3=O
active: [1] -54.5% | [2] -87.5% | [3] -68.1% | [4] -67.7% | [5] -71.9% | [6] -87.4% | [7] -93%

CC(=O)Nc1nc(N)nc(NC(C)=O)c1N=O
inactive: [1] 110% | [2] 104% | [3] 101% | [4] 108% | [5] 98.6% | [6] 84% | [7] 111%

COc1cccc(CC(C)=C(c2ccc(OCCN3CCCCC3)cc2)c2ccc(OCCN3CCCCC3)cc2)c1
active: [1] -42.4% | [3] -71.2% | [4] -81.4% | [5] -64.7% | [6] -68.8% | [7] -30.9%
inactive: [2] 44.6%

N#Cc1c(-c2ccccc2)cc(-c2ccccc2)n(CC(=O)NO)c1=O
inactive: [1] 14.9% | [3] 59.8% | [4] 21.9% | [5] 40.7% | [6] 86.5% | [7] 41.2%
active: [2] 1.67%

COc1cc(-c2nn(-c3cccc(NC(=O)c4ccccc4)c3)cc2-c2ccncc2)ccc1Cl
active: [2] 1.29% | [4] 4.67% | [5] 8.58%
inactive: [1] 21.8% | [3] 18.4% | [6] 20.1% | [7] 12.3%

COc1ccc(/C(C#N)=C/c2cc(OC)c(OC)c(OC)c2)cc1
inactive: [1] 44.1% | [2] 40.7% | [3] 26.3% | [4] 18.6% | [5] 20.2% | [6] 72% | [7] 29.3%

CCc1cnc(=S)n(-c2ccccc2)c1
inactive: [1] 112% | [2] 107% | [3] 104% | [4] 108% | [5] 93.5% | [6] 86.5% | [7] 109%

COc1ccc2c(c1)OC1=C(C(=O)OC1)C2c1cc(OC)c2c(c1)OCO2 (stereo not given)
inactive: [1] 52.1% | [2] 26% | [3] 18.7% | [4] 15% | [5] 10% | [6] 14.9%
active: [7] 1.61%

COc1cc(/C=C/C(=O)c2cccc(-n3cc(-c4cc(OC)c(OC)c(OC)c4)[nH]c3=O)c2)cc(OC)c1OC
inactive: [6] 23.1%
active: [1] 8.37% | [2] -2.07% | [3] -47.2% | [4] -5.04% | [5] -78.3% | [7] -83.4%

CCN(CC)c1ccc(N=O)cc1
active: [3] -61.1%
inactive: [1] 44.9% | [2] 79.7% | [5] 37.9% | [6] 86.5% | [7] 40.3%

O=C(Nc1ccc(NCCN2CCOCC2)nc1)c1ccc([N+](=O)[O-])cc1
inactive: [1] 107% | [2] 98.6% | [3] 104% | [4] 89.2% | [5] 97.2% | [6] 101% | [7] 104%

ClC(Cl)c1nc(-c2cccnc2)n2nc(-c3ccccc3)cc2n1
inactive: [1] 50.2% | [2] 68.4% | [4] 50.6%
active: [3] 0.424% | [5] 0.678% | [6] -68.7% | [7] 2.3%

NC(=S)N/N=C(/CCN1CCCC1)CC(C1=C(O)C2=CCCCC2OC1=O)c1ccccc1 (stereo not given)
active: [5] 9.46%
inactive: [1] 47% | [2] 90.9% | [3] 69% | [6] 102% | [7] 102%

C/C=C(\C)C(C(=O)NC1CCCCC1)N(C(=O)C1CCc2cc(F)ccc2O1)c1ccc(Cl)cc1 (stereo not given)
inactive: [1] 95.2% | [2] 98.3% | [3] 103% | [4] 99.1% | [5] 103% | [6] 94.9% | [7] 111%
